# HT1080 IDH1KD tx – kills HT-1080 cells with IDH1 knockdown; HT-1080 IDH1 knockdown viability, ATP luminescence, 48 h; Potency, µM (top dose mostly 46.1 µM), actives largely listed as cytotoxic; 2% of 360,000 active; AID 686971
#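 Luminescent ATP read-out (CellTiter-Glo, 10 min at room temperature) after 48 h compound exposure at 37 °C gave viability of IDH1-knockdown HT-1080 cells. Activity was normalised to DMSO and cell-free wells, then fitted as concentration-response curves.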
# MCF10A rerep – induces DNA re-replication in MCF 10a normal breast cells | 2.9% of 350,000 active | MCF 10A DNA re-replication, Hoechst nuclear intensity, 48 h | Potency, µM (doses to about 46.1 µM), hits mostly activators; further: nearly all actives have a fitted effect of over 50% in size
# KB-V1 cytotox – kills drug-selected multidrug resistant KB-V1 cells; KB-V1 MDR cells viability, CellTiter-Glo, 72 h; Potency, µM (highest dose often 46.1 µM), most hits filed as cytotoxic; 3.4% of 400,000 active; AID 1347076; further: nearly all actives have a fitted effect of over 60% in size
#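 Compound-treated KB-V1 multidrug-resistant cells, 72 h, 37 degrees C; viability by CellTiter-Glo. Fitted qHTS curves give the values.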
# HT1080-NT tox – kills 2HG-producing HT-1080-NT fibrosarcoma cells; AID 686970; HT-1080-NT fibrosarcoma viability, CellTiter-Glo ATP luminescence, 48 h; 1.6% of 360,000 active; Potency, µM (highest dose often 46.1 µM), hits mostly cytotoxic;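 further: NT is the 2HG producing partner of a matched IDH1 knockdown line; nearly all actives have a fitted effect of over 55% in size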
#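 Compounds were tested in concentration-response format on HT-1080-NT cells for 48 hours at 37 degrees C. Cell viability came from CellTiter-Glo luminescence; curves were classified by r2, response magnitude and activity.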
# SW480 rerep – inducers of DNA re-replication in SW480 colon cancer cells | SW480 DNA re-replication, Hoechst DNA content imaging, 48 h | AID 624297 | Potency, µM (highest dose often 46.1 µM), usual class: activators | 1.8% of 340,000 active; further: nearly all actives have a fitted effect of over 55% in size
#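 SW480 cells exposed to compounds for 48 hr at 37 C, 5% CO2, then Hoechst-stained 40 min. Nuclear DNA content imaged by fluorescence scanning (405 nm excitation, 500-530 nm emission); re-replication scored as increased high-intensity nuclei.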
# KB-3-1 cytotox – KB-3-1 parental cell cytotoxicity; KB-3-1 viability, CellTiter-Glo ATP luminescence, 72 h; Potency, µM (highest dose often 46.1 µM), actives largely listed as cytotoxic; 1.4% of 400,000 active; AID 1347075; further: nearly all actives have a fitted effect of over 60% in size
#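 Cytotoxicity measured as CellTiter-Glo luminescence after 72 h at 37 C. Compound titrations were pinned onto drug-naive KB-3-1 parental adenocarcinoma cells grown in DMEM with 10% FBS, and normalized data fitted to concentration-response curves.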
# Numbers stand for hits; n = inactive; u = inconclusive; x = no result shown; [ ] = another dose, or the depositor's remark. In the library only some 8% were active in any assay of this set; here they are far more common. The call rests on the fitted dose curve; in most records, active means well fitted curve in the direction sought with a large enough effect; inconclusive means small, poorly fitted or top-dose-only effect, or another doubt; inactive means no such curve, though single readings can be large; an effect the other way counts as inactive or inconclusive.
SMILES,HT1080 IDH1KD tx,MCF10A rerep,KB-V1 cytotox,HT1080-NT tox,SW480 rerep,KB-3-1 cytotox
Cc1cccc(C(=O)NC2=NCCS2)c1,n,u,n,n,6.5µM,n
CCOCCCNCc1cc(Br)ccc1OCc1ccccc1,n,n,u,n,n,u
Cc1c(CN2CCc3c([nH]c4ccccc34)C2C2CCCCC2)cnn1C (stereo not given),n,18µM,n,n,n,n
CCCCOC(=O)c1cc(=O)[nH]c2ccc(C)cc12,n,n,18µM,n,n,15µM
COc1ccc(-n2c(C)c(C)c3c(NCCCO)ncnc32)cc1,n,n,n,n,n,n
CCN1C(=O)N[C@@H](c2ccccc2)[C@H](C(=O)OC)[C@H]1C,n,n,n,n,n,n
Cc1ccc(S(=O)(=O)NNC(=O)NC23CC4CC(CC(C4)C2)C3)cc1,n,n,20.6µM,n,n,n
CC(C)NC(=O)Cn1cnc2c(cnn2-c2ccc(F)cc2)c1=O,n,n,n,n,n,n
O=C(CCCN1C(=O)/C(=C/c2ccccc2Cl)SC1=S)NNC(=O)c1ccccc1Cl,u,u,n,u,n,u
O=S(=O)(c1ccc2c(c1)OCCO2)N1CCN(CCc2ccccc2)CC1,x,x,n,x,x,n
CCCCNc1nc(Oc2ccc(=O)n(C)n2)nc(N2CCOCC2)n1,x,x,n,x,x,n
CC(=O)Cc1nsc(NC(=O)c2ccc(-c3cccc(Cl)c3)o2)n1,u,10.3µM,n,n,u,u
COc1cc(NC(=O)CN2CCCN(S(=O)(=O)c3ccc(F)cc3)CC2)cc(OC)c1,x,x,n,x,x,n
CC(Oc1cccc(Cl)c1)C(=O)Nc1cc(S(=O)(=O)N2CCOCC2)ccc1N1CCCCC1 (stereo not given),n,13µM,18µM,n,n,u
Cc1nn(Cc2c(F)c(F)c(F)c(F)c2F)c(C)c1NC(=O)c1ccc(COc2ccccc2Cl)o1,n,n,2.6µM,n,n,n
O=C1/C(=C\c2ccc3c(c2)OCO3)CCC/C1=C/c1ccc2c(c1)OCO2,n,12µM,n,n,n,n
COc1ccc(C(=O)Nc2cccc(-c3nnc(-c4ccco4)o3)c2)cc1,u,u,13µM,u,n,u
COc1ccc(S(=O)(=O)N(CC(=O)Nc2cccnc2)c2ccc(Cl)cc2)cc1,x,x,n,x,x,n
c1ccc(-c2csc3ncnc(Sc4nnnn4-c4ccccc4)c23)cc1,x,x,n,x,x,u
CN(Cc1ccccc1)CC(O)COc1ccc(CNCc2ccc(Cl)s2)cc1 (stereo not given),u,16µM,n,21µM,21µM,n
CN(CC(=O)Nc1ccc(Cl)c(C(F)(F)F)c1)CC(=O)NC1CCCCC1,n,u,n,n,u,n
C=CC(=O)Nc1cccc(Oc2cc(Cl)nc3[nH]ccc23)c1,u,u,18µM,u,u,u
O=C1CCCC2=C1C1(CCS(=O)(=O)C1)N=C(Nc1nc3ccccc3o1)N2 (stereo not given),x,x,n,x,x,n
CCc1ccc2c(F)cccc2n1,n,x,n,n,x,n
NS(=O)(=O)c1cccc(NC(=O)c2ccccc2NS(=O)(=O)c2ccc(F)cc2)c1,n,n,n,n,n,n
SMILES,HT1080 IDH1KD tx,MCF10A rerep,KB-V1 cytotox,HT1080-NT tox,SW480 rerep,KB-3-1 cytotox
CCOC(=O)c1[nH]c(C)c(C(=O)Nc2ccc(C)cc2C)c1C,12µM,13µM,3.7µM,u,10µM,2.6µM
CCC(C)N1C(=O)/C(=C/c2c(NCCCOC(C)C)nc3c(C)cccn3c2=O)SC1=S (stereo not given),n,n,6.5µM,n,n,n
O=C(c1ccc(Cl)cc1)c1oc2ccccc2c1CS(=O)c1ccccc1 (stereo not given),n,u,5.2µM,n,n,n
CCN(CC)c1ccc(NC(=O)c2ccco2)c(C)c1,n,n,n,n,n,n
Cc1cc(NC(=O)c2ccccc2NS(=O)(=O)c2c(C)c(C)cc(C)c2C)no1,n[9.24 µM],12µM,n,n,9.2µM,n
Fc1cc2[nH]c(=S)[nH]c2cc1Cl,n,n,3.7µM,n,n,8.2µM
Oc1ccc(Br)c(CN2CCN(c3ncc(Cc4ccccc4)cn3)CC2)c1,u,x,18µM,u,x,21µM

# Compound activity from PubChem.
